ELG1 genotox: qHTS screen for small molecules that induce genotoxicity in human embryonic kidney (HEK293T) cells expressing luciferase-tagged ELG1. hit rate 1.3% among 330,000. HEK293T ELG1-luciferase reporter, luminescence, 16 h. Potency, µM (titrated, usually from 46 µM), most hits filed as activators. AID 504466, 2011; note: nearly all actives have a fitted effect of over 60% in size
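16 hr compound incubation (37 °C, 5% CO2) of HEK293T cells carrying luciferase-tagged ELG1; luciferase then measured by ONE-Glo luminescence after 30 min at RT.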
NPC1 promoter act: qHTS Assay for NPC1 Promoter Activators. Huh7 NPC1 promoter luciferase reporter, 24 h. Potency, µM (titrated, usually from 9.22 µM), actives largely listed as activators. hit rate 2.4% among 320,000; note: nearly all actives have a fitted effect of over 60% in size
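Luminescence from an NPC1 promoter-driven luciferase reporter in stably transfected Huh7 cells was measured after 24 h compound treatment at 37 °C, followed by 10 min ambient incubation with luciferase detection reagent.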
Rab9 prom act: qHTS Assay for Rab9 Promoter Activators; Potency, µM (series often up to 9.22 µM), hits mostly activators; hit rate 2.8% among 320,000; Huh7 Rab9 promoter-luciferase reporter, luminescence, 24 h; AID 485297, 2010; note: nearly all actives have a fitted effect of over 60% in size
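Quantitative HTS format; Huh7 Rab9-luciferase reporter cells (1500/well) receive compound 2 h post-plating, incubate 24 h at 37 °C, then get luciferase reagent for 10 min before luminescence reading.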
SMN2 splice enh: qHTS Assay for Enhancers of SMN2 Splice Variant Expression | HEK293 SMN2-luciferase splicing reporter, luminescence, 30-36 h | Potency, µM (series often up to 46.1 µM), usual class: activators | hit rate 2.8% among 210,000 | AID 1458, 2008; note: nearly all actives have a fitted effect of over 55% in size
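HEK293 cells carry an SMN2 […]–luciferase reporter in which exon 7 inclusion puts luciferase in frame. Cells were plated 10-12 h before compound addition, then incubated 30-36 h at 37C. ONE-Glo luminescence was read; sodium butyrate at 4.5 mM final served as control.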
FLuc modulator: qHTS profiling assay for firefly luciferase inhibitor/activator using purifed enzyme and Km concentrations of substrates (counterscreen for miR-21 project). AID 588342, 2011. purified FLuc, Km substrates, luminescence inhibition. Luciferin 4-monooxygenase (Photinus pyralis), P08659. hit rate 6.9% among 360,000. Potency, µM (titrated, usually from 57.5 µM), hits mostly inhibitors; note: nearly all actives have a fitted effect of over 55% in size
Target sequence (P08659 whole entry, looked up): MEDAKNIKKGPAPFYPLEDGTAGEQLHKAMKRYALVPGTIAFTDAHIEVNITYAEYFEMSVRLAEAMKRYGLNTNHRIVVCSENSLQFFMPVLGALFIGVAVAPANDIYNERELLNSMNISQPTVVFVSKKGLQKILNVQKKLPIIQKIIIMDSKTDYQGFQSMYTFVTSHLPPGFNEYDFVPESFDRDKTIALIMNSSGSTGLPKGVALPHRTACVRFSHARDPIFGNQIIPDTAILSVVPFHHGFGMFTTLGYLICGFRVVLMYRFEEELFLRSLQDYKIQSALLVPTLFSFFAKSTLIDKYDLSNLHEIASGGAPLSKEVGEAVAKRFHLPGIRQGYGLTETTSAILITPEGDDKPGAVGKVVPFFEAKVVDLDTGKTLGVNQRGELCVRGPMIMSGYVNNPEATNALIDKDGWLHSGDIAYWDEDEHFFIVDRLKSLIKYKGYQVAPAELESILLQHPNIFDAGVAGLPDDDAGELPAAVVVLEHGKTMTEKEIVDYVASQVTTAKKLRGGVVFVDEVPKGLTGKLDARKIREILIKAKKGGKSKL
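Purified P. pyralis luciferase (10nM final) with 10uM D-luciferin and 10uM ATP (Km levels) in 50mM Tris acetate pH 7.5, 10mM Mg acetate, 0.01% Tween-20, 0.05% BSA; qHTS 6-point titration, ~60 µM downward; luminescence read.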
Luc counter: Counterscreen for Luciferase (Kinase-Glo TM) Inhibition | Luciferin 4-monooxygenase (Photuris pensylvanica), Q27757 | Kinase-Glo luciferase, ATP luminescence, 8 min | AID 1379, 2008 | Potency, µM (top dose mostly 38.3 µM), hits mostly inhibitors | hit rate 0.28% among 200,000; note: nearly all actives have a fitted effect of over 60% in size
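Substrate mix (final 50 mM imidazole pH 7.2, 50 mM KCl, 7 mM MgCl2, 10 uM ATP, 0.01% Tween 20, 0.05% BSA) plus pin-tool compound, then Kinase-Glo detection mix; 8 min ambient, luminescence read.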
Hits are given with their value; – = inactive; ? = inconclusive; · = no result shown; [ ] = remark or other dose. Sampled rows, rich in hits. Any-hit rate of the full collection: about 7.5%. Calls come from the whole dose curve; as a rule, active = well fitted curve in the direction sought with a large enough effect; inconclusive = small, poorly fitted or top-dose-only effect, or another doubt; inactive = no such curve, though single readings can be large; an effect the other way counts as inactive or inconclusive.

SMILES	ELG1 genotox	NPC1 promoter act	Rab9 prom act	SMN2 splice enh	FLuc modulator	Luc counter
Cc1ccc(-c2cc(N)n(-c3ccc(C)cc3)n2)cc1	?	2.5µM	3.5µM	?	13µM	–
NC(=O)/C=C\c1cn(-c2ccccc2)nc1-c1ccc2c(c1)OCCO2	–	–	–	–	–	–
C/C(=N/NS(=O)(=O)c1ccc(C)cc1)c1cccc(NC(=O)c2cccc(Cl)c2)c1	–	–	–	–	17µM	–
Cc1cccc(NC2=CC(c3cccc(Br)c3)N(c3cccc(C)c3)C2=O)c1 (stereo not given)	·	·	·	–	–	·
Clc1ccc(-n2ncc3c(N4CCCC4)ncnc32)cc1	0.18µM	0.5µM	0.32µM	–	0.34µM	–
COc1ccc(C(=O)/C=C2\Sc3ccccc3N2C)cc1	1.6µM	0.71µM	0.89µM	7.9µM	1.2µM	–
COc1ccc2c(c1)c1c(c(=O)n(-c3ccc(OC)c(OC)c3)c(=O)n1Cc1ccccc1F)n2C	·	·	·	·	–	·
O=C(CSc1nnc(SCc2ccc(Cl)cc2)s1)N1CCN(C(=O)c2ccco2)CC1	–	–	–	–	9.5µM	–
COc1ccc(C(=O)Nc2ccc(CN3CCOCC3)cc2)cc1Br	–	–	–	·	15µM	·
COc1cccc(N2CC(NC(=O)COc3ccc4ccccc4c3)CC2=O)c1 (stereo not given)	·	·	·	·	–	·
C=CCc1cccc2cc(C(=O)Nc3ccc(F)cc3)c(=O)oc12	?	?	?	–	–	–
COC(=O)/C(=C\C(=O)c1ccccc1)Nc1ccc(OC)cc1	–	–	–	·	?	·
COc1cccc(C(=O)/C=C/c2ccc(SC)cc2)c1	–	–	–	–	3.4µM	–
Cc1cc(=O)[nH]c2nnc(SCc3cccc(C(F)(F)F)c3)n12	·	·	·	·	–	·
COC(=O)COc1ccc(NC(=O)c2ccco2)cc1	–	–	–	·	23.9µM	·
CC(=O)c1c(C)nc(-c2ccccc2)nc1N	–	–	–	·	?	–
CC(NC(=O)CSc1nc(-c2cccc(Cl)c2)nc2cc(=O)[nH]n12)c1nc2ccccc2n1C (stereo not given)	·	·	·	·	–	·
COC(=O)Cc1ccc(NC(=S)NC(C)(C)C)cc1	–	–	–	–	13µM	–
Cc1cc(C(=O)C(C)Cl)c(C)n1Cc1ccco1 (stereo not given)	–	–	–	–	–	–
COc1ccc(C(=O)N2CCN(C(=O)c3cc(OC)c(OC)c(OC)c3)CC2)cc1	–	–	–	–	–	–
Cc1noc(NC(=O)c2ccccc2)c1C#N	–	–	–	–	–	–
O=C(c1cc(-c2ccc(F)cc2)on1)N1CCCC1	?	0.794µM	0.631µM	·	2.69µM	·
CCCc1c(C)c2ccc(O)c(CN3CCN(c4ccc(F)cc4)CC3)c2oc1=O	·	·	·	·	–	·
Cc1cc(OCC(=O)Nc2ccc(N3CCN(C)CC3)cc2)ccc1Cl	–	–	–	·	?	·
CC1=NN(c2ccccc2)C(=O)/C1=C\c1cc(C)n(-c2ccccc2)c1C	?	–	–	–	0.54µM	–
SMILES	ELG1 genotox	NPC1 promoter act	Rab9 prom act	SMN2 splice enh	FLuc modulator	Luc counter
COc1ccccc1NC(c1ccc(Cl)cc1)c1nnc(-c2cccc(F)c2)o1 (stereo not given)	·	·	·	–	?	·
CCN(CC(=O)Nc1c(F)cccc1F)C(=O)c1cn2ccccc2n1	–	–	–	·	–	·
COc1cccc2[nH]c3ccccc3c(=O)c12	–	–	–	·	17µM	·
O=C(O)c1ccc(N/C(=N\S(=O)(=O)c2ccc(Cl)cc2)c2ccccc2)cc1	–	–	–	·	–	·
CCC(Sc1ncc(S(=O)(=O)c2ccc(C)cc2)c(=O)[nH]1)C(=O)Nc1cc(C)ccc1C (stereo not given)	·	·	·	–	?	·
O=C1C2C3C=CC(CC3)C2C(=O)N1c1ccc2c(c1)OCO2 (stereo not given)	–	–	–	–	16.9µM	–
CC(=O)c1cccc(NC(=O)c2ccc3c(=O)n4c(nc3c2)CCCCC4)c1	–	–	–	–	15µM	–
Cc1ccc(S(=O)(=O)Nc2ccc3nc(-c4cccn4C)[nH]c3c2)cc1	–	–	–	8.9µM	–	–
CC(C)COn1c(=S)[nH]c2ccccc2c1=O	?	–	–	–	21µM	–
Fc1cccc(F)c1-n1c(CN2CCCC2)csc1=S	–	–	–	–	–	–
COc1ccc(S(=O)(=O)NCCc2csc3nc(-c4ccc(Cl)cc4)nn23)cc1C	·	·	·	·	–	·
OCCOCCNc1ncnc2c1cnn2-c1ccccc1	–	2.2µM	?	–	?	–
Cc1cccc2cc3c(nc12)-c1ccccc1C3=O	?	–	–	·	15µM	·
Oc1ccc2ccccc2c1SSc1c(O)ccc2ccccc12	·	–	–	·	·	·
O=C(N/N=C/c1ccc2c(c1)OCO2)c1cccnc1	–	–	–	·	27µM	·
O=C(Nc1ccc(N2CCCC2)cc1)c1ccc(Br)o1	?	0.501µM	0.355µM	?	10.7µM	–
COc1cccc(CNC(=O)CCn2c(=O)c3cccn3c3ccc(F)cc32)c1OC	·	·	·	·	–	·
CN(C)/C=C(/C#N)C(=O)c1cccc(Oc2ccc(C(C)(C)C)cc2)c1	–	–	–	–	15µM	–
CS(=O)(=O)N1CCCc2cc(C(=O)Nc3cccc(C(F)(F)F)c3)ccc21	·	·	·	–	–	·
CCCCOc1ccc(C(=O)Nc2cc(-c3ccc(C)cc3)no2)cc1	·	·	·	–	–	·
O=C(CSc1nc2c(c(=O)[nH]1)CCC2)Nc1cccc(O)c1	·	·	·	·	–	·
Cc1ccc(OCC(=O)N2CCCCCC2)c(C)c1	?	–	–	7.1µM	–	–
CCOC(=O)Cc1csc(NC(=O)Nc2cccc(OC)c2)n1	–	–	–	·	15µM	·
Cc1ccc(-n2c(=O)c3c(c4cc(C)ccc4n3C)n(CC(=O)Nc3c(C)cccc3C)c2=O)cc1	·	·	·	·	–	·
COc1cccc(N=Nc2ccc3ccccc3c2O)c1	?	?	3.98µM	·	0.338µM	·
SMILES	ELG1 genotox	NPC1 promoter act	Rab9 prom act	SMN2 splice enh	FLuc modulator	Luc counter
CC1=C(C)CC(C(=O)NCC(=O)c2ccccc2)C(C(=O)O)C1 (stereo not given)	16µM	–	–	–	15µM	–
COc1ccccc1OC(=O)c1ccc(S(=O)(=O)N(C)C)cc1	–	–	–	–	–	–
CC(=O)c1ccc(NC(=O)c2nn(C)c3c2COc2ccccc2-3)cc1	·	·	·	·	–	·
Cn1cc([N+](=O)[O-])c(C(=O)Nc2ccc(-c3nc4ccccc4[nH]3)cc2)n1	?	?	?	8.91µM	2.69µM	–
Cc1ccc(C(=O)/C=C/Nc2ccccc2C(N)=O)cc1	6.5µM	0.63µM	0.32µM	0.71µM	0.13µM	11µM
COc1ccc(NC(=O)CSc2ccc(C)cc2)cc1	?	?	–	–	21.3µM	–
O=[N+]([O-])c1ccccc1S(=O)(=O)Nc1nc2ccccc2s1	–	–	–	·	–	·
CC1(C)C[C@@H]1C(=O)N/C(=C\CCCCSC[C@H](N)C(=O)O)C(=O)O	–	–	–	·	–	·

Screening data deposited in PubChem by National Center for Advancing Translational Sciences (NCATS).
